This is part of a sample that, as a whole, favours compounds with a hit. Of some 83,000 tested, about 20% had one in any assay.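 The test compound was applied at a single concentration to cells in 96-well plates for 48 hours, and percent growth was recorded.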 Unmarked numbers belong to inactive results. Activity calls are given as the source filed them. Rule for the calls: active = growth percent below 10; inactive = the rest.

Assay in all cases: NCI-60 one-dose screen, 48 h (100 = growth as untreated, 0 = no growth, -100 = all killed)
One assay has as its system NCI-H23 lung. As to conditions: 10 µM unless noted.
The next assay has as its system NCI-H226 lung. The following applies: 10 µM unless noted.
The next assay concerns NCI-H322M lung. As to conditions: 10 µM unless noted.
A further assay relates to HOP-62 NSCLC. The following applies: 10 µM unless noted.
Another assay deals with NCI-H460 lung. The following applies: 10 µM unless noted.
In the next assay the test system is HOP-92 NSCLC. As to conditions: 10 µM unless noted.
The test system of the next assay is NCI-H522 lung. The following applies: 10 µM unless noted.
In another assay the test system is A549/ATCC NSCLC. The following applies: 10 µM unless noted.
A further assay has as its system 786-0 renal. As to conditions: 10 µM unless noted.
The next assay has as its system COLO 205 colon. The following applies: 10 µM unless noted.
In the next assay the test system is DU-145 prostate. As to conditions: 10 µM unless noted.
In the next assay the test system is MALME-3M melanoma. The following applies: 10 µM unless noted.
The test system of another assay is MDA-MB-231 breast. As to conditions: 10 µM unless noted.
The test system of another assay is RXF 393 renal. The following applies: 10 µM unless noted.
The next assay deals with SF-268 CNS. The following applies: 10 µM unless noted.
In a further assay the test system is SF-295 CNS. As to conditions: 10 µM unless noted.
Another assay concerns SF-539 CNS. As to conditions: 10 µM unless noted.
For a further assay, the system named is UACC-257 melanoma. The following applies: 10 µM.
The next assay has as its system M14 melanoma. As to conditions: 10 µM unless noted.

As to `COc1cc2c3c(n(CCCNC4CCCCC4)c(=O)c2cc1OC)-c1cc2c(cc1C3=O)OCO2`, the growth in the assay on NCI-H23 lung was -51.7% (active); with NCI-H226 lung, 82.5%; in the assay on NCI-H322M lung, -80.3% (active); in the assay on HOP-62 NSCLC, -78.9% (active); in the assay with NCI-H460 lung, -80.1% (active); with HOP-92 NSCLC it was 91.5%. The growth with NCI-H522 lung is -60.5% (active); in the assay on A549/ATCC NSCLC, -87.5% (active); in the assay on 786-0 renal, -82.8% (active); with COLO 205 colon, -79.2% (active); with DU-145 prostate it was -68.4% (active); with MALME-3M melanoma it was -46.9% (active). The growth with MDA-MB-231 breast is -78.1% (active); with RXF 393 renal, 76.6%; in the assay with SF-268 CNS, 70.1%; with SF-295 CNS, 66.1%; in the assay with SF-539 CNS it was -85.5% (active); in the assay on UACC-257 melanoma it was 96.9%. The growth in the assay with M14 melanoma was 33%.

For `COc1ccc2c(c1)c(-c1nn3c(=O)cc(-c4ccccc4)nc3s1)cn2C`, the growth with NCI-H23 lung was 63%; in the assay with NCI-H226 lung, 21.1%; with NCI-H322M lung it was 65.2%; with HOP-62 NSCLC it was 43.2%; in the assay with NCI-H460 lung, 21.7%; in the assay with HOP-92 NSCLC, 18.7%. Also, the growth with NCI-H522 lung was -34% (active); in the assay on A549/ATCC NSCLC, 56.7%; in the assay on 786-0 renal, 37.8%; in the assay on COLO 205 colon it was 27.2%; in the assay with DU-145 prostate it was 63.8%; with MALME-3M melanoma, 35.5%. Besides, the growth in the assay on MDA-MB-231 breast is 55.3%; in the assay with RXF 393 renal it was 35.4%; in the assay on SF-268 CNS, 64.9%; in the assay on SF-295 CNS, 28.8%; in the assay with SF-539 CNS, 16%; with M14 melanoma, 35.4%.

In the case of `CS(=O)(=O)c1nccc(-c2c(-c3ccc(F)c(OCc4ccc(F)cc4)c3)nc3sccn23)n1`, the growth is 99.2% in the assay on NCI-H23 lung; 83.7% with NCI-H226 lung; -78.2% (active) with NCI-H322M lung; 68.3% in the assay with HOP-62 NSCLC; 10.3% in the assay on NCI-H460 lung; 23% in the assay with HOP-92 NSCLC. Moreover, the growth is 53.9% in the assay with NCI-H522 lung; 104% in the assay on A549/ATCC NSCLC; 95.1% in the assay on 786-0 renal; 109% in the assay on COLO 205 colon; -96.4% (active) in the assay on DU-145 prostate; 111% in the assay on MALME-3M melanoma. In addition, the growth was 79.9% in the assay with MDA-MB-231 breast; 84.2% with RXF 393 renal; 96.1% with SF-268 CNS; 96.9% with SF-295 CNS; 90.1% in the assay on SF-539 CNS; -56.9% (active) in the assay on UACC-257 melanoma. In addition, the growth in the assay on M14 melanoma was 81.3%.

As for `CS(=O)(=O)c1nccc(-c2c(-c3ccc(F)c(OCCc4ccc(F)cc4)c3)nc3sccn23)n1`, the growth is 10.7% with NCI-H23 lung; 78.1% with NCI-H226 lung; -89.1% (active) in the assay with NCI-H322M lung; 15.1% in the assay on HOP-62 NSCLC; -56% (active) in the assay on NCI-H460 lung; -26.3% (active) with HOP-92 NSCLC. The growth is -74.5% (active) with NCI-H522 lung; 83.5% in the assay on A549/ATCC NSCLC; 87.3% in the assay with 786-0 renal; 86.9% with COLO 205 colon; -91.6% (active) with DU-145 prostate; 91.7% in the assay on MALME-3M melanoma. Further, the growth in the assay with MDA-MB-231 breast was 1.19% (active); with RXF 393 renal it was 77.7%; in the assay with SF-268 CNS, 82.8%; in the assay with SF-295 CNS, 89%; with SF-539 CNS, 76.3%; in the assay on UACC-257 melanoma, -81.4% (active). The growth in the assay on M14 melanoma is 83.9%.

On to `C/C(Cc1ccc(Cl)cc1)=C(/c1ccccc1)c1ccc(OCCN)cc1`, for which the growth with NCI-H23 lung was 98.2%; in the assay on NCI-H226 lung it was 91.4%; in the assay with NCI-H322M lung it was 99.8%; with HOP-62 NSCLC, 108%; in the assay on NCI-H460 lung it was 104%; in the assay on HOP-92 NSCLC, 91.6%. Moreover, the growth is 96.1% in the assay with NCI-H522 lung; 99.1% in the assay on A549/ATCC NSCLC; 106% in the assay with 786-0 renal; 103% in the assay with COLO 205 colon; 106% in the assay on DU-145 prostate; 88.5% in the assay with MALME-3M melanoma. For the same molecule, the growth with MDA-MB-231 breast was 98.7%; with RXF 393 renal it was 102%; in the assay with SF-268 CNS it was 94.2%; in the assay on SF-295 CNS, 99.7%; in the assay with SF-539 CNS it was 99.7%; in the assay with UACC-257 melanoma, 106%. For the same molecule, in the assay on M14 melanoma, the growth was 95.7%.

For `CCN1CCN(Cc2ccc(C(=O)Nc3nc4ccc(Oc5ccnc(C(=O)NC)c5)cc4s3)cc2C(F)(F)F)CC1`, the growth with NCI-H23 lung was 42%; in the assay on NCI-H226 lung it was 76.3%; in the assay with NCI-H322M lung, 66.1%; with HOP-62 NSCLC, 63.9%; with NCI-H460 lung it was 26.2%; in the assay with HOP-92 NSCLC it was 37.4%. Further, the growth is 58.9% with NCI-H522 lung; 60.1% in the assay on A549/ATCC NSCLC; 39.5% in the assay on 786-0 renal; -43% (active) in the assay on COLO 205 colon; 79.3% with DU-145 prostate; -5.31% (active) with MALME-3M melanoma. The growth in the assay on MDA-MB-231 breast is 52%; with RXF 393 renal it was 25%; in the assay with SF-268 CNS, 78.1%; with SF-295 CNS it was 35.1%; in the assay on SF-539 CNS, -42.2% (active); with UACC-257 melanoma, -2.29% (active). Moreover, the growth in the assay on M14 melanoma is -4.9% (active).

With `Cc1ccccc1/C=C/c1nn2c(-c3ccoc3C)nnc2s1`, the growth in the assay on NCI-H23 lung was 97.8%; in the assay with NCI-H226 lung, 100%; with NCI-H322M lung it was 99.4%; with HOP-62 NSCLC, 107%; with NCI-H460 lung, 102%; with HOP-92 NSCLC, 93.9%. In addition, the growth with NCI-H522 lung was 92.4%; in the assay on A549/ATCC NSCLC, 90%; in the assay with 786-0 renal, 90.8%; in the assay on COLO 205 colon, 108%; with DU-145 prostate, 103%; in the assay with MALME-3M melanoma, 106%. In addition, the growth in the assay on MDA-MB-231 breast is 104%; with RXF 393 renal, 96.2%; in the assay with SF-268 CNS, 101%; in the assay with SF-295 CNS, 94%; in the assay on SF-539 CNS, 103%; with UACC-257 melanoma, 110%.

Turning to `C/C(=C(/c1ccc(O)cc1)c1ccc(OCCN2CCCCCC2)cc1)c1ccccc1`, the growth is 45.5% in the assay with NCI-H23 lung; 75.7% in the assay on NCI-H226 lung; 67% in the assay on NCI-H322M lung; 65.8% with HOP-62 NSCLC; 19.2% in the assay with NCI-H460 lung; 45% in the assay with HOP-92 NSCLC. Moreover, the growth is 65.6% in the assay on NCI-H522 lung; 56.7% with A549/ATCC NSCLC; 35.5% with 786-0 renal; -86.5% (active) in the assay with COLO 205 colon; 74.3% with DU-145 prostate; 2.85% (active) in the assay with MALME-3M melanoma. Further, the growth in the assay on MDA-MB-231 breast is 43.1%; in the assay on RXF 393 renal, 26%; with SF-268 CNS, 71.3%; in the assay on SF-295 CNS, 44%; with SF-539 CNS, 10.7%; in the assay on UACC-257 melanoma, -27% (active). Further, the growth in the assay with M14 melanoma was -3.91% (active).

The values above are taken from PubChem BioAssay (NCI).
